High-throughput results: PubChem, National Center for Advancing Translational Sciences (NCATS)
G9a inh: qHTS Assay for Inhibitors of Histone Lysine Methyltransferase G9a | Histone-lysine N-methyltransferase EHMT2 (Homo sapiens), Q96KQ7 | G9a H3K9 monomethylation, AlphaScreen, 2 h | Potency, µM (doses to about 102 µM), usual class: inhibitors | 350,000 tested, 8.8% active; further: nearly all actives have a fitted effect of over 75% in size
Target sequence (Q96KQ7 913-1193 limits assumed): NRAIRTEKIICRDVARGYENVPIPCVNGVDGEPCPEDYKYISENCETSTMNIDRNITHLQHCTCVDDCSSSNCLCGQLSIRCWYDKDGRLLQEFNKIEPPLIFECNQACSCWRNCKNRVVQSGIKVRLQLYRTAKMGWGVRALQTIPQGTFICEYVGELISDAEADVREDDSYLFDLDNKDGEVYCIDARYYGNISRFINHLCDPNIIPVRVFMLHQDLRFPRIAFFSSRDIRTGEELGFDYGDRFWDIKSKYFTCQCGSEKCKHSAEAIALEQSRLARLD
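G9a (20 nM) preincubated 15 min RT with compounds, then 500 nM biotinylated H3K9 peptide and 20 uM SAM added; 2 h RT reaction. Monomethyl-H3K9 product detected by AlphaScreen with anti-H3K9me1 antibody, streptavidin donor and anti-rabbit IgG acceptor beads.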
JMJD2A Tudor inh: qHTS Assay for Inhibitors of JMJD2A-Tudor Domain; Lysine-specific demethylase 4A (Homo sapiens), O75164; AlphaScreen JMJD2A-Tudor / H3K4me3 peptide binding; Potency, µM (series often up to 114 µM), actives largely listed as inhibitors; 390,000 tested, 4.4% active; further: nearly all actives have a fitted effect of over 50% in size
HP1b binding inh: HTS for Inhibitors of HP1-beta Chromodomain Interactions with Methylated Histone Tails. Chromobox protein homolog 1 (Homo sapiens), P83916. 390,000 tested, 0.56% active. Potency, µM (series often up to 114 µM), hits mostly inhibitors. AlphaScreen HP1-beta / biotin-H3K9me3 peptide binding; further: nearly all actives have a fitted effect of over 70% in size
Target sequence (P83916 whole entry, looked up): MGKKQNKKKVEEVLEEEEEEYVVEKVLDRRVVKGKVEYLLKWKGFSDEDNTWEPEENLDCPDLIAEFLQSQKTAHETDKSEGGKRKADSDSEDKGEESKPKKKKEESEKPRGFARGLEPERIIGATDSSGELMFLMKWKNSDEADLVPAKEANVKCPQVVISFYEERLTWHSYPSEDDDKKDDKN
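Compound inhibition of the preformed complex between 50 nM HP1-beta and 50 nM biotinylated H3K9me3 peptide was read by AlphaScreen. Buffer was PBS pH 7.4 with 0.01% Tween-20. Incubations ran 30 min at room temperature, with 10 ug/mL donor/acceptor beads.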
BAZ2B inh: qHTS Assay for Inhibitors of BAZ2B | 360,000 tested, 4.4% active | Potency, µM (titrated, usually from 114 µM), usual class: inhibitors | AID 504333, 2011 | AlphaScreen BAZ2B-H3K14Ac peptide displacement; further: nearly all actives have a fitted effect of over 60% in size
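Protein-peptide AlphaScreen: BAZ2B 50 nM, b-H3K14Ac 50 nM, 1x PBS pH 7.4 + 0.01% Tween-20. Preincubation 30 min RT; cpd 30 min RT (top 110 uM); beads 20 min RT, light-protected.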
PLK1 PBD block: qHTS for Inhibitors of PLK1-PDB (polo-like kinase 1 - polo-box domain): Primary Screen; Serine/threonine-protein kinase PLK1 (Homo sapiens), P53350; Plk1 PBD binding of FITC phosphopeptide, fluorescence polarization; Potency, µM, usual class: inhibitors; 360,000 tested, 2.8% active; further: series mostly up to about 57 µM; nearly all actives have a fitted effect of over 65% in size
Sfp PPTase inh: qHTS Assay for Inhibitors of Bacillus subtilis Sfp phosphopantetheinyl transferase (PPTase); Biochemical Sfp PPTase activity, qHTS; Potency, µM, usual class: inhibitors; 310,000 tested, 3.5% active;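 further: the enzyme is Sfp with the accession as filed and its product quenches rhodamine fluorescence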
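After 15 min at room temperature with compound, 15 nM Sfp received 5 uM rhodamine-CoA plus 12.5 uM BHQ-2-ybbR (50 mM Hepes pH 7.6, 10 mM MgCl2). Rate came from the fluorescence difference over 30 min, ex 525/em 598 nm.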
Each line names hits and unclear results; the compound was inactive in the other large screens. Hits are enriched below; roughly 12% of the tested compounds scored in any of these assays. The call rests on the fitted dose curve; in most records, active means well fitted curve in the direction sought with a large enough effect; inconclusive means small, poorly fitted or top-dose-only effect, or another doubt; inactive means no such curve, though single readings can be large; an effect the other way counts as inactive or inconclusive.

COc1ccc(CCCc2nnc(SCC(=O)Nc3ccc(C)cc3)o2)cc1C	G9a inh inconclusive (no result: PLK1 PBD block, Sfp PPTase inh)
O=C(O)c1ccc(Cn2nnc3sc4c(c3c2=O)CCCC4)cc1	G9a inh 50.1µM, BAZ2B inh 79.4µM
Cc1ccc(S(=O)(=O)c2c[nH]c3cc4c(cc3c2=O)OCO4)cc1	none (no result: JMJD2A Tudor inh, HP1b binding inh, PLK1 PBD block)
CC1(C(=O)O)CCC(C(=O)Nc2cccc(F)c2)C1(C)C (stereo unspecified)	none
N#C/C(=C\c1ccccc1[N+](=O)[O-])c1nc(C2CC2)cs1	G9a inh 20µM, JMJD2A Tudor inh 32µM, HP1b binding inh inconclusive, BAZ2B inh 28µM
Cc1cccc(Nc2c([N+](=O)[O-])c(=O)n(C)c3ccccc23)c1	JMJD2A Tudor inh 50.1µM, BAZ2B inh inconclusive, PLK1 PBD block 26.7µM
C/C=C\C=C/C(=O)Nc1cccc(C2=NOC3(C2)C[C@H](C(N)=O)N(C(=O)Cc2ccc([N+](=O)[O-])cc2)C3)c1 (stereo partly specified)	G9a inh inconclusive, JMJD2A Tudor inh 79µM, HP1b binding inh inconclusive, Sfp PPTase inh 13µM
CCCCC(=O)N(C)c1c(C)nc2ccc(C(=O)N3CCNC(=O)C3)cn12	none (no result: G9a inh, JMJD2A Tudor inh, HP1b binding inh, BAZ2B inh, Sfp PPTase inh)
CCOCC(=O)Nc1cc(C(=O)Nc2cc(C)cc(C)c2)ccc1Cl	none (no result: JMJD2A Tudor inh, HP1b binding inh, PLK1 PBD block)
COc1cc(C(=O)OCC(=O)NCc2ccco2)cc(OC)c1OC	JMJD2A Tudor inh inconclusive, BAZ2B inh inconclusive
Cc1ccc(C)c(NC(=S)NNC(=O)c2ccco2)c1	PLK1 PBD block 19µM
COc1ccc2[nH]c3c(c2c1)CCN1C(=O)N([C@@H](C)C(=O)NCCc2ccc(F)cc2)C(=O)[C@]31C	G9a inh 50µM, JMJD2A Tudor inh inconclusive, BAZ2B inh inconclusive
COc1ccc(/C=C/C(=O)OCCC(C)C)cc1	none (no result: JMJD2A Tudor inh, HP1b binding inh, BAZ2B inh, PLK1 PBD block)
NC(=O)CC(NC(=O)c1ccccc1)c1ccc(N2CCN(c3ccc(F)cc3)CC2)c([N+](=O)[O-])c1 (stereo unspecified)	none (no result: G9a inh)
O=S(=O)(c1ccc(N=C2NN=C(c3cc(F)ccc3F)CS2)cc1)N1CCOCC1	PLK1 PBD block inconclusive
COc1cccc(-c2cc(C(F)(F)F)nc(-n3nc(C)c(Br)c3C)n2)c1	none (no result: PLK1 PBD block, Sfp PPTase inh)
CCn1c(SCC(=O)NNC(=S)Nc2ccc(C)cc2)nnc1-c1ccc(Cl)cc1	G9a inh 10µM
O=C(NC(=S)Nn1cnnc1)c1ccc(F)cc1Cl	G9a inh 14µM, HP1b binding inh inconclusive, BAZ2B inh inconclusive, PLK1 PBD block inconclusive, Sfp PPTase inh 50µM
COc1ccc(CNC(=O)C2CCN(c3nnc(-n4c(C)ccc4C)s3)CC2)c(OC)c1	none (no result: PLK1 PBD block, Sfp PPTase inh)
CC(C)Cn1[nH]c2c3c(ccc2c1=O)C(=O)c1ccccc1C3=O	G9a inh inconclusive, BAZ2B inh 10µM
C=CCSC1=N/C(=C\c2ccc3c(c2)OCO3)C(=O)S1	none
Brc1ccc(OCCN2CCOCC2)cc1	G9a inh 28.2µM, JMJD2A Tudor inh 0.891µM, HP1b binding inh inconclusive, BAZ2B inh inconclusive
COc1ccc(CNCc2ccco2)cc1OCc1ccccc1	G9a inh 13µM, JMJD2A Tudor inh 13µM, HP1b binding inh inconclusive, BAZ2B inh 79µM, Sfp PPTase inh inconclusive
CCOC(=O)c1ccc(NS(=O)(=O)c2ccc3c(c2)OCCO3)cc1	none (no result: PLK1 PBD block, Sfp PPTase inh)
CCOc1ccc(C(=O)CSc2nnc(C3CC3)n2C)cc1	G9a inh inconclusive, Sfp PPTase inh inconclusive
COc1ccc(C(C(=O)NC2CCCC2)n2c(-c3cccs3)nc3ccccc32)cc1 (stereo unspecified)	none (no result: G9a inh, JMJD2A Tudor inh, HP1b binding inh, BAZ2B inh, Sfp PPTase inh)
C=CCn1c(C)cc(C(=O)CSc2n[nH]c(N)n2)c1C	G9a inh 32µM, JMJD2A Tudor inh inconclusive
COc1ccccc1NC(=O)c1sc2nc3n(c(=O)c2c1C)N=C(c1cccc(Br)c1)CS3	none (no result: PLK1 PBD block, Sfp PPTase inh)
Cn1cc2cc(NC(N)=S)ccc2n1	none
CN(C(=O)CSc1cn(CC(=O)N2CCCCC2)c2ccccc12)c1ccccc1	none (no result: PLK1 PBD block, Sfp PPTase inh)
Brc1cccc(OCCCNC2CCCC2)c1	G9a inh 16µM, JMJD2A Tudor inh 16µM, BAZ2B inh inconclusive
CCN(CC)c1ncnc2sc3c(c12)CCC3	G9a inh 40µM
CCCCN1Cc2c(nc3cc(-c4ccco4)[nH]n3c2=O)C1=O	G9a inh inconclusive, BAZ2B inh inconclusive, Sfp PPTase inh 10µM
COc1ccc(C(=O)Nc2ncc3c(n2)CC(c2ccco2)CC3=O)cc1 (stereo unspecified)	G9a inh inconclusive, Sfp PPTase inh 50µM
CSCCC(NC=O)C(=O)NC(C)C(=O)O (stereo unspecified)	none (no result: G9a inh, BAZ2B inh, Sfp PPTase inh)
COc1cc(-c2cnc3c(NC=O)cc(-c4cccc(C(=O)NCCN(C)C)c4)cn23)cc(OC)c1OC	none (no result: G9a inh, JMJD2A Tudor inh, HP1b binding inh, BAZ2B inh, Sfp PPTase inh)
COc1ccc(S(=O)(=O)n2oc(=O)cc2-c2ccccc2)cc1OC	G9a inh inconclusive, JMJD2A Tudor inh 35.5µM, BAZ2B inh 56.2µM, PLK1 PBD block inconclusive
Cc1ccc(NS(=O)(=O)c2ccc3c(c2)CCN(C(=O)C(F)(F)F)C3)cc1C	none (no result: G9a inh, HP1b binding inh, BAZ2B inh, PLK1 PBD block, Sfp PPTase inh)
COc1ccccc1Nc1nc(NCCO)c2ccccc2n1	none (no result: JMJD2A Tudor inh, HP1b binding inh, PLK1 PBD block)
CC1CC2=C(NC(=S)NC2c2ccc(F)cc2)/C(=C/c2ccc(F)cc2)C1 (stereo unspecified)	G9a inh 25.1µM, BAZ2B inh inconclusive, PLK1 PBD block inconclusive
Cc1ccoc1C(=O)NCCCNC(=O)c1occc1C	JMJD2A Tudor inh inconclusive, HP1b binding inh inconclusive, PLK1 PBD block 26.7µM
CN(C)c1ccc(C=c2c3ccccc3n3c2cc(-c2ccccc2)[n+]3C)cc1	JMJD2A Tudor inh 31.6µM, HP1b binding inh 50.1µM (no result: G9a inh, BAZ2B inh, Sfp PPTase inh)
Cn1c(C(=O)NC2CCCC2)cc2c(=O)n(C)c3ccccc3c21	JMJD2A Tudor inh inconclusive, PLK1 PBD block 30µM
